Source: PubChem
IMPase inh: membrane-permeable compound that blocks inositol monophosphatase. 120,000 tested, under 10 active. inhibition (IP1 accumulation), % at 46.1 µM. P97697. CHO-M1 cells, IP1 accumulation, HTRF TR-FRET ratio; active = well fitted curve in the direction sought with a large enough effect in the signal ratio, not every such curve was filed as active; inconclusive = small, poorly fitted or top-dose-only effect, or a change in a side signal; inactive = no such curve, though single readings can be large or run the other way; the % refers to the signal ratio;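 also: cells stimulated with carbachol in lithium chloride buffer; plate controls were DMSO basal wells for no effect and reference inhibitor wells for full effect; higher means more IMPase inhibition seen as more IP1 and lower FRET ratio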
Target sequence (P97697 whole entry, looked up): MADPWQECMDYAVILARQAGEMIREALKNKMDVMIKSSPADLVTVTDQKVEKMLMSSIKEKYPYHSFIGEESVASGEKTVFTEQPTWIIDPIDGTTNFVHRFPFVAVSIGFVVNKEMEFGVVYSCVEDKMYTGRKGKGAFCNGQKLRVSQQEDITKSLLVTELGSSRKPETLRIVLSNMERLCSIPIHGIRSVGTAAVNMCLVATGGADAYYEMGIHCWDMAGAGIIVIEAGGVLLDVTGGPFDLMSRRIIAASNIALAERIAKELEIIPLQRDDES
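CHO-M1 cells (CHO stably expressing M1 receptor), compound up to 46 uM final, stimulated with carbachol (50 uM as added) in buffer with 50mM LiCl, pH 7.4, 30 min at 37C. Cytosolic IP1 read by TR-FRET; AC50 from Hill fits.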
NPSR antagonist: antagonists of human neuropeptide S receptor cAMP signaling; CHO-NPSR cells, cAMP TR-FRET, antagonist mode; AID 1461; hit rate 1% among 220,000; Potency, µM (top dose mostly 38.3 µM), inactives show top-dose activity change, negative = inhibition, hits mostly inhibitors; also: potency is read from the fitted curve at half-maximal effect; nearly all actives have a fitted effect of over 50% in size
12-hLO inh: inhibitors of human 12-lipoxygenase (ALOX12). purified 12-hLO, xylenol orange hydroperoxide absorbance. hit rate 0.12% among 150,000. P18054. Potency, µM (highest dose often 57.1 µM), without a hit: at the top dose activity change, negative = inhibition, most hits filed as inhibitors; also: potency is read from the fitted curve at half-maximal effect; nearly all actives have a fitted effect of over 55% in size
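Purified human 12hLO (150 nM final) was preincubated with compounds for 15 min at room temperature in 25 mM Hepes pH 7.0, 0.01% Triton X-100, then reacted with 40 uM arachidonic acid for 30 min. Hydroperoxide was detected with ferrous iron/xylenol orange.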
IMPase Li inh: membrane-permeable IMPase blocker, potentiated with lithium | Potency, µM (series often up to 59.4 µM), without a hit: at the highest dose activity, negative = IMPase inhibition, actives largely listed as inhibitors | CHO-M1 cells, IP1 TR-FRET (IP-One), carbachol + lithium | hit rate 0.35% among 210,000 | AID 1457;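 also: IP1 builds up when IMPase is blocked and the TR-FRET signal falls; potency is read from the fitted curve at half-maximal effect; plate controls were basal vehicle for no effect and high inhibitor control for full effect; nearly all actives have a fitted effect of over 50% in size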
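Lithium-sensitised IP1 accumulation assay; M1-expressing CHO cells treated 30 min at 37C with compound. Competitive antibody detection by time-resolved FRET followed a 10 min room-temperature lysis step.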
HPGD block: blocks human HPGD enzyme activity. P15428. Potency, µM, for inactives: at the highest dose activity change, negative = inhibition, usual class: inhibitors. hit rate 4.3% among 150,000. purified HPGD, NADH fluorescence kinetic, PGE2 substrate; active = well fitted inhibition curve with a large enough effect, not every such curve was filed as active; inconclusive = small, poorly fitted or top-dose-only effect, or another doubt; inactive = no such curve, though single readings can be large or run the other way; also: potency is read from the fitted curve at half-maximal effect
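20 nM HPGD preincubated 15 min at room temperature with compound in 50 mM Tris-HCl pH 8, 0.01% Tween 20. Started with 1 mM NAD+ and 30 uM prostaglandin E2; NADH fluorescence (360/450 nm) read 5 times over 30-s intervals, last minus first.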
ALDH1A1 inh: blocks purified human ALDH1A1 activity. P00352. Purified ALDH1A1, NADH fluorescence, propionaldehyde substrate. Potency, µM (series often up to 75.3 µM), for inactives: at the top dose activity, negative = inhibition, most hits filed as inhibitors. hit rate 7.3% among 220,000; active = well fitted inhibition curve with a large enough effect, not every such curve was filed as active; inconclusive = small, poorly fitted or top-dose-only effect, or another doubt; inactive = no such curve, though single readings can be large or run the other way;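 also: potency is read from the fitted curve at half-maximal effect; plate controls were no enzyme wells and a reference inhibitor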
Target sequence (P00352 whole entry, looked up): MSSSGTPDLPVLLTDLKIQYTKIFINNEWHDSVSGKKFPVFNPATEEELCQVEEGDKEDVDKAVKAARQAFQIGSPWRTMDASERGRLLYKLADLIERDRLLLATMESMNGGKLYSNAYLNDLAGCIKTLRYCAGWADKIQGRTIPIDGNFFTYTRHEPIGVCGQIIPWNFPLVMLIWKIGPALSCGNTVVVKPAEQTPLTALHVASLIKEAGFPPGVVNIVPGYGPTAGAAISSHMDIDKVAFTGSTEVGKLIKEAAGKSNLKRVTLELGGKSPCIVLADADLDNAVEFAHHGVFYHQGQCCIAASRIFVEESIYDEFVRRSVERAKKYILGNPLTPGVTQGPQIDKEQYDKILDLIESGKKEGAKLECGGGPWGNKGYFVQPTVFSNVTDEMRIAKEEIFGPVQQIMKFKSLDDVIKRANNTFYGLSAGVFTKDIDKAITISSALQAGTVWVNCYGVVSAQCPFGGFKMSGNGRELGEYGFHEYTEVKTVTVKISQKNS
Active calls of the source: *; u = inconclusive; x = not tested or not shown; [ ] = dose if it differs, or a comment. The list is not random: actives were taken first. Their share in the collection is about 8.9%. Unless noted, calls follow the shape of the dose curve; as a rule, active = well fitted curve in the direction sought with a large enough effect; inconclusive = small, poorly fitted or top-dose-only effect, or another doubt; inactive = no such curve, though single readings can be large; an effect the other way counts as inactive or inconclusive. Unless noted, % is scaled to controls: 0 for no effect and ±100 for the full control effect.

SMILES	IMPase inh	NPSR antagonist	12-hLO inh	IMPase Li inh	HPGD block	ALDH1A1 inh
CCN(CCO)c1cc(Cl)nc(SC)n1	4	-9%[46.1 µM]	4%	-4%[38.3 µM]	-13%	4%
Cc1cc(C(=O)O)ccc1N/C=C1\CCCC(C)C1=O (centres undefined)	-2	-4%[46.1 µM]	9%	3%[38.3 µM]	-12%	-13%
COc1cc(C2NC(=S)NC(O)(C(F)(F)F)C2C(=O)c2cccs2)cc(OC)c1O (centres undefined)	x	5%	-2%	-10%	-4%	-6%
COc1ccc(C(c2nnnn2Cc2ccccc2)N2CCN(c3ccccc3)CC2)cc1 (centres undefined)	-6	u	-6%	16%[38.3 µM]	-12%	-3%
CCOC(=O)c1c(N)sc(C(N)=O)c1C	-13	21%[46.1 µM]	4%	-10%[38.3 µM]	u	25µM*
COC(=O)c1ccc2c(=O)n(CCCCCC(=O)O)c(=S)[nH]c2c1	x	-16%	-3%	-4%	u	14µM*
CCC(CC)NC(=O)CON=C1c2ccccc2-c2ccccc21	4	2%	0%	0%	7.9µM*	4%
O=C(CSc1nnc(-c2cccs2)n1-c1ccccc1)N1CCCC1	4	-11%[46.1 µM]	-3%	-4%[38.3 µM]	25µM*	u
O=c1c2c(nc3n1CCCCC3)-c1ccccc1CC21CCCCC1	-11	u	3%	6%	-8%	10%
O=c1c2cc(Cl)ccc2nc(-c2ccc([N+](=O)[O-])cc2)n1O	x	-10%	x	24%	x	11µM*
Cc1nnc(NC(=O)CSc2nnc(Cc3cccn3C)n2C)s1	12	-27%[46.1 µM]	-3%	-26%[38.3 µM]	-9%	22µM*
O=C(Nc1ccccc1)OC1CCC2CC1CCC2OC(=O)Nc1ccccc1 (centres undefined)	x	-45%	3%	u	-13%	-2%
O=S(=O)(c1ccc(OCC(O)CN2CCCC2)cc1)N1CCOCC1 (centres undefined)	6	-8%[46.1 µM]	-2%	15%[38.3 µM]	-12%	0%
CCCOc1ccc(C(=O)N2CCCc3ccccc32)cc1	-6	-24%[46.1 µM]	-4%	26%[38.3 µM]	16µM*	6.3µM*
Nc1ccc(C23CC4CC(CC(C4)C2)C3)cc1	x	-11%	x	-19%	x	u
Fc1ccc(Cn2c(SCc3ccc(F)c(C(F)(F)F)c3)nnc2C(F)(F)F)cc1	6	u	-4%	18%[38.3 µM]	-10%	1%
O=C(CCNc1cc(Cl)cc(Cl)c1)c1ccco1	0	u	-5%	7%[38.3 µM]	-16%	7.9µM*
COc1ccc(/C=C2\N=C(c3ccccc3)N(c3ccc(C(=O)O)cc3)C2=O)cc1OC	x	13µM*	x	x	x	x
Cc1ccc(NCC(=O)N/N=C/c2ccc(OC(=O)c3ccco3)cc2)cc1	3	-5%[46.1 µM]	-2%	0%[38.3 µM]	-7%	u
CCC(CC)C(=O)Nc1c(C)n(C)n(-c2ccccc2)c1=O	-3	-2%[46.1 µM]	1%	25%[38.3 µM]	-9%	-1%
O=S(=O)(c1ccccc1)c1nc(-c2ccco2)oc1NCCN1CCOCC1	5	-23%[46.1 µM]	0%	-2%[38.3 µM]	-18%	14µM*
COc1ccccc1NC(=O)NCc1nc(-c2ccc(C(F)(F)F)cc2)no1	x	-6%	x	x	x	x
CCOc1ccc(C2c3c(oc4ccccc4c3=O)C(=O)N2CCCN2CCOCC2)cc1 (centres undefined)	-12	-3%[46.1 µM]	-14%	13%[38.3 µM]	-18%	6.3µM*
CN(C)c1ccc(NC(=O)c2cn(-c3ccccc3)nc2-c2cccs2)cc1	5	-19%[46.1 µM]	-11%	9%[38.3 µM]	-13%	8.9µM*
O=C(c1cccc(Cl)c1)C1CCCN(Cc2ccc(N3CCNC3=O)cc2)C1 (centres undefined)	x	-12%	x	23%	x	-11%
SMILES	IMPase inh	NPSR antagonist	12-hLO inh	IMPase Li inh	HPGD block	ALDH1A1 inh
Nc1ccc(N2CCN(c3ccc(F)cc3)CC2)cc1	x	-4%	x	4%	x	22µM*
COc1cc(NC(=S)Nc2cccc(Cl)c2Cl)c(OC)cc1Cl	-8	u	-15%	x	x	-5%
Cc1cc(C)n(CCN(C)Cc2nc(Cc3ccccc3F)no2)n1	x	-8%	x	5%	x	-8%
CSc1nc2nc(C(F)(F)F)cc(-c3ccccc3)n2n1	1	6%[46.1 µM]	-1%	23%[38.3 µM]	u	u
O=C(COC(=O)c1ccc2c(c1)S(=O)(=O)N=C1CCCCCN12)NCc1cccs1	x	-13%	x	x	x	14µM*
CC(C)[C@H](NC(=O)c1ccccc1)C(=O)OCC(=O)c1ccc2c(c1)NC(=O)CO2	-4	-13%[46.1 µM]	-9%	26%[38.3 µM]	-24%	1.1µM*
CSc1nnc(NC(=O)C2CCCCC2)s1	8	-1%[46.1 µM]	2%	20%[38.3 µM]	-4%	3%
O=C(Cn1c(=O)n(CCCS(=O)(=O)C2CCCCC2)c(=O)c2ccccc21)Nc1ccccc1F	-26	x	x	x	x	x
N#Cc1c(NC(=O)Cn2c(=O)oc3ccccc32)oc(-c2ccccc2)c1-c1ccccc1	7	-12%[46.1 µM]	-9%	16%[38.3 µM]	u	13µM*
Cc1cc(-c2n[nH]c(=S)n2/N=C/c2cc([N+](=O)[O-])ccc2Cl)n[nH]1	x	-17%	-2%	-1%	25µM*	u
Cc1ccc2ccc(S(=O)(=O)n3nc(C)cc3C)cc2c1	5	-19%[46.1 µM]	0%	28%	u	0.89µM*
CC(NC(=O)c1cc2c(s1)CCCC2)C(C)(C)C (centres undefined)	1	-23%[46.1 µM]	1%	11%[38.3 µM]	14µM*	-4%
CCC(=O)N1CCc2cc(S(=O)(=O)CCC(=O)N3CCc4ccccc4C3)ccc21	-1	-9%[46.1 µM]	0%	u	-3%	13µM*
COc1cc(OC)c(NC(=O)Cn2cccc2)cc1Cl	17	-3%[46.1 µM]	5%	-5%[38.3 µM]	-7%	-11%
CCOC(=O)c1c[nH]c2c3c(ccc2c1=O)CCCC3	-8	-8%[46.1 µM]	1%	2%[38.3 µM]	-20%	-10%
O=C(CSc1nc(O)cc(=O)n1-c1ccccc1)NC1CCCCC1	-7	22%[46.1 µM]	-18%	13%[38.3 µM]	-14%	25µM*
CC(=O)Nc1ccc(/C=C(\C#N)C(N)=O)cc1	x	-1%	x	x	x	x
O=C(O)c1cnc2ccccc2n1	-4	-12%[46.1 µM]	-6%	-13%[38.3 µM]	u	25µM*
O=C(Cc1cccs1)N1CCC(c2nc3c(nnn3Cc3ccccc3Cl)c(=O)[nH]2)CC1	-2	-16%[46.1 µM]	-1%	11%[38.3 µM]	16µM*	u
NC(=O)COC(=O)CNC(=O)c1sc2ccccc2c1Cl	x	-7%	x	u	x	22µM*
O=[N+]([O-])c1cc(/C=N\Nc2nc(-c3ccccc3)cs2)ccc1O	x	-49%	x	-4%	x	11µM*
COC(=O)CN1C(=O)C(O)(CC(=O)c2ccc(C)cc2)c2ccccc21 (centres undefined)	-3	-3%[46.1 µM]	2%	14%[38.3 µM]	5%	8.9µM*
